Inconclusive results are not listed. The source made the active and inactive calls. Unless noted, calls come from the whole dose curve; as a rule, active = well fitted curve in either direction with a large enough effect (not every such curve was filed as active); inconclusive = small, poorly fitted or top-dose-only effect, or another doubt; inactive = flat fitted curve, though single readings scatter.
What was measured:
[1] = target: Lysosomal acid glucosylceramidase (Homo sapiens) (UniProt P04062); assay: Glucocerebrosidase-p2 (AID 348; in the data active = potency below about 10 µM; note: potency is the fitted concentration of half-maximal effect); details: purified GBA, blue fluorogenic substrate, 40 min
Sequence of Lysosomal acid glucosylceramidase (Homo sapiens) (P04062 whole entry, looked up): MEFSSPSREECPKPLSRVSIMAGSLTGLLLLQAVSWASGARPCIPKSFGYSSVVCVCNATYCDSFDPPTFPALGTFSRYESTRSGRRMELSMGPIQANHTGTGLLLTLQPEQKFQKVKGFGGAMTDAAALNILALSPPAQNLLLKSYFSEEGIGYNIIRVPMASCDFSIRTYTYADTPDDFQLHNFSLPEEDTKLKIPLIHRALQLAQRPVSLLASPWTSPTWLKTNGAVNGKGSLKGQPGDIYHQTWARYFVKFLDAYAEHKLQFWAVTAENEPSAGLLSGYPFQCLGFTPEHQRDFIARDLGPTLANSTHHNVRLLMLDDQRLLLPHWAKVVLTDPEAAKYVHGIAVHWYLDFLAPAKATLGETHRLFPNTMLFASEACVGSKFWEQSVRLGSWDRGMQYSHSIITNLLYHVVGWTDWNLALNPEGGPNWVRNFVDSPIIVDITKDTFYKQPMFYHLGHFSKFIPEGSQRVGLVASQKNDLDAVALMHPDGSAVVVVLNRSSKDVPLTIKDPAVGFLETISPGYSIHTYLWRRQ
How it was run: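 Compounds titrated from 0.6 nM upwards against 0.2 nM enzyme in pH 5.9 citric acid/KH2PO4, taurocholate, tween-20; blue fluorogenic substrate 80 uM, 40 min room temperature, stopped and read Ex 365/Em 440 for AC50.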

[2] = AP1 Signaling Pathway (AID 357); details: ME-180 AP-1-bla reporter, EGF-induced, beta-lactamase ratio, 5 h; at 7.69 µM (top of the series) unless noted; note: % is set by controls: 0 for no effect and ±100 for the full control effect
How it was run: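 ME-180 cells with beta-lactamase reporter under AP-1 response element, stimulated with EC50 EGF; compounds tested in titration series, 5 h at 37 °C. CCF4 substrate added 2.5 h at room temperature; 460/530 nm emission ratio gave %activity and AC50.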

[3] = NFAT Signaling Pathway (AID 444); details: Jurkat NFAT-bla M1, carbachol, beta-lactamase ratio, 5 h; at 7.69 µM (top of the series) unless noted;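 note: carbachol stimulus at about its EC50 of 1 µM final; % is set by controls: 0 for no effect and ±100 for the full control effect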
How it was run: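 Jurkat cells with NFAT-driven β-lactamase reporter and co-expressed M1 receptor, stimulated with carbachol (final 1 uM, ~EC50), compound titration, 5 h at 37 °C. CCF4 loaded 1 h at RT; 460/530 nm ratio gave %activity and AC50.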

[4] = Stat Signaling Pathway (AID 446); details: ME-180 SIE beta-lactamase reporter, IL-6 stimulated, 5 h; at 7.69 µM (top of the series) unless noted;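 note: ME-180 cervical cancer cells given 40 pM IL-6 alongside compound; SIE-controlled beta-lactamase reporter measured as 460/530 nm FRET emission ratio; % is set by controls: 0 for no effect and ±100 for the full control effect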
How it was run: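 ME-180 SIE-bla cells; overnight plating; cpd + IL-6 40 pM, 5 h, 37 C; LiveBLAzer 2.5 h RT; 460/530 nm emission ratio. Normalized to 300 pM IL-6 and 125 nM JAK inhibitor controls.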

[5] = target: Glucocorticoid receptor (Homo sapiens) (UniProt P04150); assay: GR-GFP Redistribution (AID 450;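 active = compounds whose dose series gives a full or clear partial fitted curve of increased nuclear translocation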; note: potency is the fitted concentration of half-maximal effect); details: U2OS GR-GFP nuclear translocation, laser cytometry, 2 h
Sequence of Glucocorticoid receptor (Homo sapiens) (P04150 whole entry, looked up, the tested form may be a part): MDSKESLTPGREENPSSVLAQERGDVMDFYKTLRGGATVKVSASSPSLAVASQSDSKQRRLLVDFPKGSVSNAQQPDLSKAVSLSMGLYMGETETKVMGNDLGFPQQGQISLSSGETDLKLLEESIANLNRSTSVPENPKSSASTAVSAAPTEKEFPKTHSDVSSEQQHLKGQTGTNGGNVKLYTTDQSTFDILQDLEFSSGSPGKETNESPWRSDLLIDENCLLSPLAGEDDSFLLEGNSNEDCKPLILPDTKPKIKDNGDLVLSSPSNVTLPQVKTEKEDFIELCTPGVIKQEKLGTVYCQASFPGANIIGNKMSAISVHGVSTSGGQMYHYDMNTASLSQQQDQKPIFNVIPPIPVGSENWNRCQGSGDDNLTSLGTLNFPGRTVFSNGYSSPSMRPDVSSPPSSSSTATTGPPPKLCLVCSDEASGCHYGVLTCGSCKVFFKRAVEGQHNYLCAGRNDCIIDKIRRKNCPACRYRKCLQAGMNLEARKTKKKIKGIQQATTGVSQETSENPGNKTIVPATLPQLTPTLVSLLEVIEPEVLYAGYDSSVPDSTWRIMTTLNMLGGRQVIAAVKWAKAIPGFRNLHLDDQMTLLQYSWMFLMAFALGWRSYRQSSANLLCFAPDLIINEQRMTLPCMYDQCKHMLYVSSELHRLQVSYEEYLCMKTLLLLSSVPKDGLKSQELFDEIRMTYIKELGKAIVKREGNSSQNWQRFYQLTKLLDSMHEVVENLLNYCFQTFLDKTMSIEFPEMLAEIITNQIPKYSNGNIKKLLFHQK

[6] = target: Glucocorticoid receptor (Homo sapiens) (UniProt P04150); assay: GR-EFC Redistribution (AID 451; calls by dose curve; note: potency is the fitted concentration of half-maximal effect); details: CHO-K1 GR-EFC translocation, beta-gal luminescence, 2 h
How it was run: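 CHO-K1 cells expressing nuclear EA and GR-ED fragments of b-gal; compounds titrated up to 46 uM final, 2 h at 37 C. GR nuclear translocation read as complemented b-gal luminescence after 1 h RT detection.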

[7] = target: Mitogen-activated protein kinase 10 (Mus musculus) (UniProt Q61831); assay: JNK3 AlphaScreen Assay (AID 530); details: JNK3 lysate, c-Jun phosphorylation; series mostly up to 57.1 µM;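 note: kinase came from lysate of stimulated human HepG2 cells; signal reports phosphorylation of biotinylated GST-cJun 1-79 at Ser73 with 10 µM ATP; % is set by controls: 0 for no effect and ±100 for the full control effect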
How it was run: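 Pre-activated (IL-1β/TNFα) JNK3 in HepG2 lysates phosphorylates biotin-GST-cJun(1-79), 10 uM ATP; anti-phospho-cJun(Ser73) AlphaScreen read at room temperature, pH 7.6 Tris buffer. Compounds pre-incubated 15 min as titrations.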

[8] = target: 3',5'-cyclic-AMP phosphodiesterase 4B (Homo sapiens) (UniProt Q07343); assay: qHTS Assay for Inhibitors of PDE-IV (AID 607; active = well fitted activation curve with a large enough effect in the main read-out, with a control signal flat, not every such curve was filed as active; note: % of control where 0% means no effect); details: HEK293 ACTOne CNG channel cells, membrane potential fluorescence; series mostly up to 22.9 µM
Sequence of 3',5'-cyclic-AMP phosphodiesterase 4B (Homo sapiens) (Q07343 whole entry, looked up): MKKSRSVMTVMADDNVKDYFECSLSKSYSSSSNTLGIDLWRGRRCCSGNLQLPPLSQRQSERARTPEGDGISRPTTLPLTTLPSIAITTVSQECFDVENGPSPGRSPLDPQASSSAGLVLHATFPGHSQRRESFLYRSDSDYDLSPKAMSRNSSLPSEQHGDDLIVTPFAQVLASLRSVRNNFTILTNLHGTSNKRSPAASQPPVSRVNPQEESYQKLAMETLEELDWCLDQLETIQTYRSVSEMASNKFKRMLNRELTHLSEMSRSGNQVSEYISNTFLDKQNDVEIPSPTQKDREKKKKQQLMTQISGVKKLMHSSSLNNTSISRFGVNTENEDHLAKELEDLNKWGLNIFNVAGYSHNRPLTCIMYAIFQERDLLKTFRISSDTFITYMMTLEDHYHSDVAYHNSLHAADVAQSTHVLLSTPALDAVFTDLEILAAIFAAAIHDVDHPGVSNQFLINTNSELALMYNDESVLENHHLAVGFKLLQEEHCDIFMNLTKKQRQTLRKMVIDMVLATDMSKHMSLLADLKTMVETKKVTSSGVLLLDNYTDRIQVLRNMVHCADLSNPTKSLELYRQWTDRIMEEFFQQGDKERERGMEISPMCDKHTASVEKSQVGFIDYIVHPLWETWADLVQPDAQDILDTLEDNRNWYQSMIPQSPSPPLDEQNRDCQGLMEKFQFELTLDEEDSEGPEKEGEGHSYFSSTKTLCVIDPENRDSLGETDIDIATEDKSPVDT
How it was run: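 ACTOne HEK293 cells carry a modified cAMP-gated CNG channel and express endogenous PDE4; plated 1000 cells/well, compounds up to 22.9 uM final. Membrane-potential dye fluorescence (ex 535/em 590) was read; parental cells received 10 uM forskolin + 100 uM RO 20-1724.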

[9] = Confirmation and Secondary Assay for Modulators of Hemoglobin Beta Chain Splicing at IVS2 654 locus (AID 910; active = well fitted curve in the direction sought with a large enough effect; an effect the other way counts as inactive or inconclusive;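 note: HeLa cells stably carrying EGFP split by mutant beta-globin IVS2-654 intron; % of control where 0% means no effect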); details: HeLa EGFP-654 splicing reporter, GFP fluorescence, 48 h; series mostly up to 38.3 µM
How it was run: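 HeLa cells stably expressing EGFP interrupted by β-globin IVS2-654 intron, seeded overnight in Opti-MEM/2% FCS, then treated 2 days at 37 °C. Restored splicing read as total peak GFP intensity per well by laser scanning cytometry (488 nm excitation, 500–520 nm emission); 500 nM antisense PNA as control.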

[10] = Confirmation and Secondary Assay for Modulators of Hemoglobin Beta Chain Splicing at IVS2 705 locus (AID 930; active = well fitted curve in the direction sought with a large enough effect; an effect the other way counts as inactive or inconclusive;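 note: HeLa cells stably expressing the EGFP-705 splicing reporter; GFP fluorescence per well restored by corrected splicing of the IVS2-705 intron in EGFP; % of control where 0% means no effect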); details: HeLa EGFP-705 splicing reporter, GFP fluorescence, 48 h; series mostly up to 38.3 µM
How it was run: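 HeLa cells stably carrying EGFP interrupted by mutant beta-globin intron 2 (IVS2-705) treated 2 days at 37C with compound; 500 nM antisense PNA as control. Correct splicing read as total peak GFP intensity per well by laser-scanning cytometry.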

[11] = qHTS Assay for Lipid Storage Modulators (AID 1519; calls by dose curve); details: Drosophila S3 cells, BODIPY lipid droplet/cell ratio, laser cytometry, cells loaded with oleic acid; for activity change, negative = inhibition: at 57.5 µM (top of the series)
How it was run: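 Cells seeded at 5,000 per well were treated with compounds over a concentration series and loaded with oleic acid (400 uM, as added). Lipid droplet fluorescence (488 nm excitation, 500-530 nm channel) was read by laser-scanning cytometry and normalized to 20 uM Triacsin C.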

[12] = target: Ubiquitin carboxyl-terminal hydrolase 1 (Homo sapiens) (UniProt O94782); assay: Inhibitors of USP1/UAF1: Pilot qHTS (AID 504865; active = well fitted curve in the direction sought with a large enough effect; an effect the other way counts as inactive or inconclusive;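 note: rhodamine fluorescence freed from ubiquitin-rhodamine substrate followed over time; top concentration of the series differs between compounds; % is set by controls: 0 for no effect and ±100 for the full control effect; nearly all actives have a fitted effect of over 35% in size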); details: purified USP1/UAF1, Ub-rhodamine cleavage fluorescence; series mostly up to 54.9 µM
Sequence of Ubiquitin carboxyl-terminal hydrolase 1 (Homo sapiens) (O94782 whole entry, looked up): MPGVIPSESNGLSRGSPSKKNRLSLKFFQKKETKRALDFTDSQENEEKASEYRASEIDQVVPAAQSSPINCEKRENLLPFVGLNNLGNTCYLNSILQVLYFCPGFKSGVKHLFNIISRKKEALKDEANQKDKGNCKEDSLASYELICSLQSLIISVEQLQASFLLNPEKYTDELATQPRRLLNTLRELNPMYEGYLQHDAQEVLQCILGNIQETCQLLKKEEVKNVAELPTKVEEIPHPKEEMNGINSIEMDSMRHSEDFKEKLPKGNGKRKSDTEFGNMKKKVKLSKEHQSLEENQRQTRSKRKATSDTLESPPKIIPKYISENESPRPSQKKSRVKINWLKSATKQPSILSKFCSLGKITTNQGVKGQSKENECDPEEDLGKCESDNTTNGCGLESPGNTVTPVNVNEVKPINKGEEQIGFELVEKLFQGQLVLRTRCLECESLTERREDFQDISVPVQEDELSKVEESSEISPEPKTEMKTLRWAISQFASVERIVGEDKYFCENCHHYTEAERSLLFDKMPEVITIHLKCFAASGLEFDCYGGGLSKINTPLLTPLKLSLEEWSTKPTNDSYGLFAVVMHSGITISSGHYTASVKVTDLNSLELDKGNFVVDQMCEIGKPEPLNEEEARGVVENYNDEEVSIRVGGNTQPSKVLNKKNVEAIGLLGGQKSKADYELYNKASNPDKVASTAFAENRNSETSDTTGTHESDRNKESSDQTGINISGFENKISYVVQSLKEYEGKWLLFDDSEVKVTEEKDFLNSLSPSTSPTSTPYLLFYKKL
How it was run: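 USP1/UAF1 complex at 1 nM preincubated 15 min at room temperature with compound, then Ub-Rho substrate added at 150 nM final. Fluorescence (480/540 nm) read kinetically in 50 mM HEPES pH 7.8, 0.5 mM EDTA, 1 mM TCEP, 0.1 mg/ml BSA, 0.01% Tween-20.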

[13] = target: Cytochrome P450 1A2 (Homo sapiens) (UniProt P05177); assay: p450-cyp1a2 (AID 410; calls by dose curve; note: potency is the fitted concentration of half-maximal effect;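 for activity change, negative = inhibition: -100% = full effect of reference inhibitor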); details: recombinant CYP1A2, luciferin-ME demethylation, luminescence; series mostly up to 57 µM
Sequence of Cytochrome P450 1A2 (Homo sapiens) (P05177 whole entry, looked up): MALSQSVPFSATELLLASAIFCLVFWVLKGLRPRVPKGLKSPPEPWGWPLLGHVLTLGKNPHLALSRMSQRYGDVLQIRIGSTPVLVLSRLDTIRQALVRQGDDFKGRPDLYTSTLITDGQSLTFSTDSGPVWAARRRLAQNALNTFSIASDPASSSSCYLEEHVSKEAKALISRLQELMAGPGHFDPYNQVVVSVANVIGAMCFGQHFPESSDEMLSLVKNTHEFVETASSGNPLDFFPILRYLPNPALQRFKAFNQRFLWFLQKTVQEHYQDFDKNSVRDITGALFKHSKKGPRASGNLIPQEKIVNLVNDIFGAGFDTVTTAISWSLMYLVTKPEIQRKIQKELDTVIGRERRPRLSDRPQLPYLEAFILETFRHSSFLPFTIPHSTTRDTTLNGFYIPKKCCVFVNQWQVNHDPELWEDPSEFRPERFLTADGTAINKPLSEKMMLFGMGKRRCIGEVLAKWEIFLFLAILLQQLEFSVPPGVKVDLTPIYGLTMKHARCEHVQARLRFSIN
How it was run: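 20nM CYP1A2 with 100uM Luciferin-ME (at Km) in 100mM KPO4; compound preincubated 10 min, NADPH regeneration added, 60 min at room temperature. Luciferin quantified by luminescence after detection reagent; normalized to 57 uM furafylline.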

[14] = target: Cytochrome P450 3A4 (Homo sapiens) (UniProt P08684); assay: qHTS Assay for Activators of Cytochrome P450 3A4 (AID 885; active = well fitted curve in the direction sought with a large enough effect; an effect the other way counts as inactive or inconclusive; note: nearly all actives have a fitted effect of over 65% in size); details: recombinant CYP3A4, Luciferin-PPXE luminescence, 60 min; series mostly up to 57.1 µM
Sequence of Cytochrome P450 3A4 (Homo sapiens) (P08684 whole entry, looked up): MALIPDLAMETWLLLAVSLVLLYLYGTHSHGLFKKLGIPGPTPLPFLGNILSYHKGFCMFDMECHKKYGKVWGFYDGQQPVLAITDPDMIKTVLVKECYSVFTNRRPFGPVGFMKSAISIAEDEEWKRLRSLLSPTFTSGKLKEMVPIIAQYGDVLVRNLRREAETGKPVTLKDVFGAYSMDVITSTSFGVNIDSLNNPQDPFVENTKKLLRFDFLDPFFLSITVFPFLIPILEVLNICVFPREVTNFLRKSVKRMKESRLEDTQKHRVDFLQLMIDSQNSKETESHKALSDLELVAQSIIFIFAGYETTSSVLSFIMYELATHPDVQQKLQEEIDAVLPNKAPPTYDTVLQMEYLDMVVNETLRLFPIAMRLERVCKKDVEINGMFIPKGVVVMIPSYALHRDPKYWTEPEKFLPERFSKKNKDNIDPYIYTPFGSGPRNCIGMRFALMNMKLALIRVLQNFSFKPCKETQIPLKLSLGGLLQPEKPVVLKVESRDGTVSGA
How it was run: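 20nM CYP3A4 + 25uM Luciferin-PPXE (=KM), 200mM KPO4; cpd 10 min RT; NADPH regen, 60 min RT; stop w/ detection buffer, 20 min; luminescence. Normalized to 57 uM ketoconazole.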

[15] = target: Cytochrome P450 3A4 (Homo sapiens) (UniProt P08684); assay: qHTS Assay for Inhibitors and Substrates of Cytochrome P450 3A4 (AID 884; active = well fitted curve in the direction sought with a large enough effect; an effect the other way counts as inactive or inconclusive; note: nearly all actives have a fitted effect of over 50% in size; note: potency is the fitted concentration of half-maximal effect); details: recombinant CYP3A4, Luciferin-PPXE luminescence; series mostly up to 57.1 µM
How it was run: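 20 nM human CYP3A4 with 25 uM Luciferin-PPXE (at KM) in 200 mM KPO4, preincubated 10 min with compound; NADPH regeneration started a 60 min RT reaction. Luciferin detected by luminescence, normalized to 57 uM ketoconazole as full inhibition.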

[16] = target: Cytochrome P450 2D6 (Homo sapiens) (UniProt P10635); assay: qHTS Assay for Inhibitors and Substrates of Cytochrome P450 2D6 (AID 891; active = well fitted curve in the direction sought with a large enough effect; an effect the other way counts as inactive or inconclusive; note: potency is the fitted concentration of half-maximal effect; nearly all actives have a fitted effect of over 60% in size); details: recombinant CYP2D6, luciferin-ME EGE luminescence; series mostly up to 57.1 µM
Sequence of Cytochrome P450 2D6 (Homo sapiens) (P10635 whole entry, looked up): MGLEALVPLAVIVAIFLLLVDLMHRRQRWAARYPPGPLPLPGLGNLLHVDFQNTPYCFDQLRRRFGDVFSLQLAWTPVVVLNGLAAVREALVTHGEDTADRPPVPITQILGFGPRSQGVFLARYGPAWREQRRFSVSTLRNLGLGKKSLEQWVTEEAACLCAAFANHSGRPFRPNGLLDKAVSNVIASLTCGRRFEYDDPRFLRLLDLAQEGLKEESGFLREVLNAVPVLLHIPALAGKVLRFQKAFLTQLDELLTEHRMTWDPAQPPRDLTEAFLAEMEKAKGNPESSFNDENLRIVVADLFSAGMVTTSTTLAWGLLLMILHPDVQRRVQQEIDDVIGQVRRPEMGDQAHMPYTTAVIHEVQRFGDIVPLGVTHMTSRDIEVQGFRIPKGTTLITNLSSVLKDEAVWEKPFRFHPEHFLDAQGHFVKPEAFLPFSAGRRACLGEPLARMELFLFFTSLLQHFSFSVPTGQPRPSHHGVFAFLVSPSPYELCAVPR
How it was run: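 Human CYP2D6 (5 nM) with 30 uM Luciferin-ME EGE (at Km) in 100 mM KPO4, compound preincubated 10 min, then NADPH regeneration system for 60 min at room temperature. Luciferin read by luminescence; normalized to 1.43 uM quinidine.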

[17] = target: Cytochrome P450 2C19 (Homo sapiens) (UniProt P33261); assay: qHTS Assay for Inhibitors and Substrates of Cytochrome P450 2C19 (AID 899; active = well fitted curve in the direction sought with a large enough effect; an effect the other way counts as inactive or inconclusive; note: nearly all actives have a fitted effect of over 60% in size; note: potency is the fitted concentration of half-maximal effect); details: recombinant CYP2C19, luciferin-H EGE luminescence; series mostly up to 57.1 µM
Sequence of Cytochrome P450 2C19 (Homo sapiens) (P33261 whole entry, looked up): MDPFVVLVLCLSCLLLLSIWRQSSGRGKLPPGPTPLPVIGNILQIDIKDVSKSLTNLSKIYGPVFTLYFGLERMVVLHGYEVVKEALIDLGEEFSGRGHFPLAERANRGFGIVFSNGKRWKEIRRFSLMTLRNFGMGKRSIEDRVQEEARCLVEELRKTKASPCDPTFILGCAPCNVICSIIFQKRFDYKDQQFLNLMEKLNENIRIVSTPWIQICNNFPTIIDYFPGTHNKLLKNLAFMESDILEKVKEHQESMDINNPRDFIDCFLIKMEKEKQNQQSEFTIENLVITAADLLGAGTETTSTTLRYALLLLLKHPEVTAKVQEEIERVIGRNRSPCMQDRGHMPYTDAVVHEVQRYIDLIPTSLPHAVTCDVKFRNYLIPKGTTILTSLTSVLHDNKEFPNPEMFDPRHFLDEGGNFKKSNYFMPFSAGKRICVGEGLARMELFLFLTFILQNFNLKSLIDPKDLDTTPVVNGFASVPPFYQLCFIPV
How it was run: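 Signal comes from luciferase acting on luciferin released by CYP2C19-mediated hydroxylation of Luciferin-H EGE, 10uM (KM). Assay mix: 5nM enzyme, 50mM KPO4; 60 min at 37C with NADPH regeneration. Data normalized against 57uM ketoconazole.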

[18] = measured here: cell count channel max response
[19] = measured here: lipid channel max response

Row | Compound | Potency [1] | activity change, negative = inhibition [2] | activity change, negative = inhibition [3] | activity, negative = inhibition [4] | Potency [5] | Potency [6] | Potency [7] | Potency [8] | Potency [9] | outcome [10] | activity change, negative = inhibition [11] | max response [11, 18] | max response [11, 19] | Potency [12] | Potency [13] | Potency [14] | Potency [15] | Potency [16] | Potency [17]
1 | CN(C)Cc1ccccc1-c1ccc2ncnc(NC3CC3)c2c1 | > 11.4 µM (inactive) | 24% (inactive) | -9.4% (inactive) | -14.6% (inactive) | > 46 µM (inactive) | > 46 µM (inactive) | inactive | inactive | inactive | inactive | 9.69% (inactive) | 12.6% | 24.1% | inactive | – | – | – | – | –
2 | O=C(Nc1cccc(F)c1)N1CCCC2(CCN(C(=O)c3cc(C(F)(F)F)cc(C(F)(F)F)c3)CC2)C1 | > 11.4 µM (inactive) | -25.5% (inactive) | 23.3% (inactive) | -17.6% (inactive) | – | – | inactive | – | – | – | 0.997% (inactive) | 12.9% | 17.1% | – | 12.6 µM (active) | inactive | – | – | –
3 | c1ccc(C(c2ccccc2)N2CC3(CCNCC3)C2)cc1 | > 11.4 µM (inactive) | 14% (inactive) | – | – | – | > 46 µM (inactive) | inactive | inactive | – | – | 0.527% (inactive) | -0.423% | 0.5% | – | 15.8 µM (active) | – | inactive | 2.51 µM (active) | –
4 | Cc1noc(C)c1C(=O)N1CCC[C@@]2(CCN(Cc3cc(C(F)(F)F)cc(C(F)(F)F)c3)C2)C1 | > 11.4 µM (inactive) | 1.15% (inactive) | 14.8% (inactive) | 1.36% (inactive) | – | > 46 µM (inactive) | inactive | inactive | – | – | 4.37% (inactive) | 12.5% | 19.6% | – | inactive | inactive | – | – | inactive
5 | c1ccc(C(c2ccccc2)N2CCC3(CCNCC3)CC2)cc1 | > 11.4 µM (inactive) | -10.6% (inactive) | – | 0.474% (inactive) | – | > 46 µM (inactive) | inactive | – | – | – | -5.07% (inactive) | 27.4% | 21.5% | – | inactive | – | – | – | 3.98 µM (active)
6 | COc1ccccc1CN1CCC2(CC1)CCN(S(=O)(=O)c1ccccc1)CC2 | > 11.4 µM (inactive) | -0.16% (inactive) | – | 5.45% (inactive) | – | > 46 µM (inactive) | inactive | inactive | – | – | 0.93% (inactive) | 19% | 23.6% | – | inactive | – | – | 0.158 µM (active) | –
7 | O=C(c1cnccn1)N1CCC2(CCCN(c3cccc(-c4ccccc4)c3)C2)CC1 | > 11.4 µM (inactive) | -16.1% (inactive) | 5.03% (inactive) | -8.34% (inactive) | – | > 46 µM (inactive) | inactive | – | – | – | -1.76% (inactive) | 20.5% | 18.4% | – | 20 µM (active) | inactive | 2 µM (active) | – | –

— PubChem BioAssay (NCATS)
